Measurements as given in paper PMC9838217, “Structure of SALL4 zinc finger domain reveals link between AT-rich DNA binding and Okihiro syndrome”.
Substitutions are numbered along the chain they refer to.

Columns and labels:
Experiment in all cases: HT-SELEX; high values mean tight binding
Details in all cases: protein: recombinant; vector His6-GST; dsDNA, one strand shown
[1] = target: T1, SALL4 ZFC4 WT (HT-SELEX) (Mus musculus, UniProt Q8BX22 870-940)
T1 sequence: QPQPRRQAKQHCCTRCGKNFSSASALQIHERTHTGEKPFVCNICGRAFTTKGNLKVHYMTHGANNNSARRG
Procedure, shortened: (§1)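 Purified recombinant mouse SALL4 zinc finger cluster 4 (residues 870–940, 1 µg) and library DNA (1.5 µg first cycle, 200 ng later) were incubated for 10 min at room temperature in 100 µl of 10 mM Tris–HCl pH 7.5, 50 mM NaCl, poly(dI-dC) and DTT. After Ni2+ bead capture and up to 6 triplicate cycles of selection, DNA was MiSeq-sequenced and scanned for 6-mers. Binding signal is the fold change in each canonical k-mer's read fraction relative to the initial random library.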

[2] = target: T2, SALL4 ZFC4 R900W (HT-SELEX) (Mus musculus, UniProt Q8BX22 870-940, R900W)
T2 sequence: T1 sequence with R31W
Procedure, shortened: as §1

[3] = target: T3, SALL4 ZFC4 G921D (HT-SELEX) (Mus musculus, UniProt Q8BX22 870-940, G921D)
T3 sequence: T1 sequence with G52D
Procedure, shortened: as §1

| Sequence | binding signal [1] [fold-change vs cycle 0] | binding signal [2] [fold-change vs cycle 0] | binding signal [3] [fold-change vs cycle 0] |
| --- | --- | --- | --- |
| CCTCAG | 0.494 ± 0.0292 | 0.591 ± 0.0293 | 0.666 ± 0.0425 |
| ATGAAG | 1.56 ± 0.0293 | 1.68 ± 0.108 | 1.51 ± 0.124 |
| ACTAGT | 1.33 ± 0.0473 | 1.52 ± 0.0779 | 1.37 ± 0.106 |
| ATAATA | 4.87 ± 0.591 | 2.66 ± 0.215 | 2.24 ± 0.293 |
| GAGTGC | 0.332 ± 0.0145 | 0.398 ± 0.019 | 0.554 ± 0.055 |
| ATAGCG | 0.516 ± 0.00601 | 0.55 ± 0.0156 | 0.681 ± 0.0378 |
| AGCTGA | 0.687 ± 0.028 | 0.802 ± 0.0342 | 0.882 ± 0.0146 |
| CACAGA | 0.669 ± 0.0131 | 0.784 ± 0.0217 | 0.8476 ± 0.00739 |
| ACTACG | 0.659 ± 0.026 | 0.728 ± 0.025 | 0.821 ± 0.0676 |
| GAAAAA | 1.86 ± 0.136 | 1.6 ± 0.0749 | 1.47 ± 0.105 |
| GATCCC | 0.519 ± 0.025 | 0.62 ± 0.0104 | 0.711 ± 0.017 |
| GCTTAA | 1.02 ± 0.0584 | 1.15 ± 0.0607 | 1.12 ± 0.048 |
| ACGTTC | 0.7 ± 0.0339 | 0.844 ± 0.024 | 0.8714 ± 0.00795 |
| ACAACT | 1.25 ± 0.0434 | 1.37 ± 0.0317 | 1.38 ± 0.0748 |
| CAAGAG | 0.839 ± 0.0412 | 1.03 ± 0.0313 | 1.015 ± 0.00973 |
| CTGGTA | 0.8022 ± 0.00263 | 0.908 ± 0.0333 | 0.954 ± 0.0144 |
| AATCAA | 2.03 ± 0.0966 | 2 ± 0.106 | 1.81 ± 0.125 |
| GGCATA | 0.502 ± 0.0157 | 0.562 ± 0.025 | 0.668 ± 0.0401 |
| AGTAAT | 2.39 ± 0.144 | 2.3 ± 0.183 | 1.99 ± 0.219 |
| AGGAAA | 1.31 ± 0.0867 | 1.43 ± 0.085 | 1.35 ± 0.118 |

| Sequence | binding signal [1] [fold-change vs cycle 0] | binding signal [2] [fold-change vs cycle 0] | binding signal [3] [fold-change vs cycle 0] |
| --- | --- | --- | --- |
| ACAAGG | 0.796 ± 0.0489 | 0.976 ± 0.041 | 0.945 ± 0.0282 |
| AAGCTC | 0.631 ± 0.0495 | 0.76 ± 0.0539 | 0.866 ± 0.0327 |
| CGGGAA | 0.362 ± 0.00736 | 0.417 ± 0.0262 | 0.499 ± 0.0534 |
| ACATGC | 0.613 ± 0.0259 | 0.7108 ± 0.0052 | 0.774 ± 0.017 |
| AAATCA | 1.98 ± 0.081 | 1.8 ± 0.0687 | 1.7 ± 0.128 |
| AGTTCC | 0.848 ± 0.0309 | 0.972 ± 0.0535 | 0.98 ± 0.0319 |
| TCCAAA | 1.1 ± 0.0395 | 1.19 ± 0.0233 | 1.17 ± 0.00926 |
| CAGAAG | 0.787 ± 0.03 | 0.933 ± 0.0195 | 0.93 ± 0.0319 |
| AGATGG | 0.853 ± 0.0339 | 0.933 ± 0.00507 | 0.962 ± 0.0157 |
| ATCCCC | 0.549 ± 0.0564 | 0.604 ± 0.0359 | 0.664 ± 0.0449 |
| AATTCC | 1.34 ± 0.0764 | 1.36 ± 0.0844 | 1.31 ± 0.0693 |
| TTTAAA | 2.46 ± 0.106 | 2.33 ± 0.125 | 2.04 ± 0.174 |
| TCTCAA | 1.28 ± 0.029 | 1.413 ± 0.011 | 1.34 ± 0.061 |
| TTAGAA | 1.97 ± 0.0545 | 2.01 ± 0.0848 | 1.75 ± 0.166 |
| ACAGAA | 1.26 ± 0.036 | 1.37 ± 0.0837 | 1.3 ± 0.0881 |
| GACGTC | 0.306 ± 0.00649 | 0.386 ± 0.024 | 0.522 ± 0.0468 |
| CGTGAA | 0.669 ± 0.0388 | 0.776 ± 0.0286 | 0.834 ± 0.041 |
| AAAGCC | 0.465 ± 0.0355 | 0.543 ± 0.0413 | 0.65 ± 0.0602 |
| AGGACC | 0.441 ± 0.038 | 0.54 ± 0.0359 | 0.632 ± 0.0389 |
| AAACTT | 1.81 ± 0.119 | 1.89 ± 0.128 | 1.68 ± 0.174 |

| Sequence | binding signal [1] [fold-change vs cycle 0] | binding signal [2] [fold-change vs cycle 0] | binding signal [3] [fold-change vs cycle 0] |
| --- | --- | --- | --- |
| AAAAGT | 1.71 ± 0.0529 | 1.76 ± 0.0934 | 1.58 ± 0.113 |
| GACCTC | 0.415 ± 0.0384 | 0.51 ± 0.0119 | 0.644 ± 0.0572 |
| ATGAAC | 1.5 ± 0.0592 | 1.55 ± 0.0999 | 1.47 ± 0.0678 |
| TGGGAA | 0.795 ± 0.0577 | 0.859 ± 0.0429 | 0.877 ± 0.0259 |
| CGGTCA | 0.331 ± 0.0331 | 0.405 ± 0.0336 | 0.52 ± 0.0692 |
| GTACAC | 0.768 ± 0.0559 | 0.868 ± 0.0144 | 0.9395 ± 0.00736 |
| ATCGTA | 1.24 ± 0.0384 | 1.28 ± 0.0284 | 1.29 ± 0.0379 |
| TAAGCA | 1.282 ± 0.00819 | 1.3 ± 0.0615 | 1.26 ± 0.0364 |
| TCTGAA | 1.3 ± 0.0929 | 1.43 ± 0.078 | 1.37 ± 0.111 |
| ACCTAC | 0.796 ± 0.0505 | 0.908 ± 0.0415 | 0.957 ± 0.0179 |
| AAAGCT | 1.01 ± 0.0609 | 1.13 ± 0.0411 | 1.17 ± 0.0323 |
| CCGGAA | 0.325 ± 0.0139 | 0.368 ± 0.0111 | 0.491 ± 0.0897 |
| AAATGC | 0.879 ± 0.0146 | 0.918 ± 0.025 | 0.969 ± 0.0401 |
| CCAAAA | 0.9105 ± 0.0059 | 0.953 ± 0.0119 | 0.997 ± 0.0429 |
| CTACTA | 1.31 ± 0.0478 | 1.47 ± 0.0658 | 1.39 ± 0.0974 |
| CAGACC | 0.367 ± 0.0114 | 0.461 ± 0.0322 | 0.553 ± 0.0477 |
| GACTGC | 0.3204 ± 0.00172 | 0.399 ± 0.0161 | 0.525 ± 0.0461 |
| CGAAAC | 0.59 ± 0.0153 | 0.676 ± 0.0229 | 0.748 ± 0.0402 |
| AAGTAC | 1.23 ± 0.0679 | 1.37 ± 0.0898 | 1.31 ± 0.0947 |
| GCTAAA | 0.898 ± 0.0417 | 1 ± 0.0491 | 1.03 ± 0.0278 |
